# Results published in PubChem BioAssay.
# Where “and” joins values, the source holds several entries; their conditions need not be identical. Identical values can stand only once. Records with an inconclusive call do not appear. Calls of active or inactive are those of the source.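 How the source made its calls, unless noted: active means normalized viability below 100% at a tested concentration; inactive means the rest.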
# Legend:
# [1] = growth inhibition of DIPG glioma cells, dose response, cell-based, JHH-DIPG-1, MIPE4.0, CellTiter-Glo, qHTS (AID 1347062; cut-off not given, nearly all actives have AC50 up to about 27 µM); conditions: JHH-DIPG-1 viability, CellTiter-Glo ATP luminescence
# [2] = SU-DIPG-XXV glioma cell viability, MIPE5.0 library, qHTS (AID 1347068; cut-off not given, nearly all actives have IC50 up to about 30 µM;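 on IC50: cells exposed to compound for 48 hours before viability readout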)
# [3] = sensitizers of A549 cells to miR-34 induction, primary screen, imaging, A549 dox-inducible miR-34, nuclei and caspase counts (AID 1347080;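 active means compounds whose cell count with miR-34 switched on is under 0.7 times the count with it off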); conditions: A549 miR-34 inducible, Hoechst nuclei count, 48 h
# [4] = modifiers of HSF1 nuclear foci, imaging, Selleck Cancer Library (AID 1347162; in the data active means plate-normalised HSF1 focus index below about 0.46); conditions: human cells, at 10 µM; SSMD: measured here: HSF1 foci SSMD mean; cell count: measured here: cell number; plate-normalised HSF1 focus index: stronger effect = lower value
# [5] = survival rescue of mitochondrial mutant cells in low glucose, primary screen, MELAS cybrids, Rieske KO mouse fibroblasts, CellTiter-Glo (AID 1508586;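 active means mean z-score across replicates of 1.96 or higher in either the MELAS or the Rieske mutant cell line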;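 further: z relative to plate mean and SD of compound and empty wells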)
# [6] = ovarian cancer cell viability with rucaparib, profiling panel, oncology-focused library, rucaparib conditional (AID 1508598); conditions: patient-derived ovarian cancer cells, CellTiter-Glo viability, 144 h, stronger effect = lower value
# [7] = growth inhibition of DIPG glioma cells, dose response, cell-based, SU-DIPG-IV, MIPE4.0, CellTiter-Glo, qHTS (AID 1347063; cut-off not given, nearly all actives have AC50 up to about 30 µM;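 further: compound exposure lasted 48 hours before the viability readout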); conditions: SU-DIPG-IV viability, CellTiter-Glo ATP luminescence
# [8] = SU-DIPG-VI glioma cell viability, MIPE4.0 library, CellTiter-Glo luminescence, qHTS (AID 1347066; cut-off not given, nearly all actives have AC50 up to about 30 µM;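 further: cells exposed to compound for 48 hours before readout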); conditions: CellTiter-Glo ATP luminescence
# [9] = growth inhibition of DIPG glioma cells, dose response, cell-based, SU-DIPG-XIII, MIPE5.0, CellTiter-Glo, qHTS (AID 1347064; cut-off not given, nearly all actives have AC50 up to about 23 µM;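 on AC50: cells exposed to compound for 48 hours before the viability read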); conditions: SU-DIPG-XIII viability, CellTiter-Glo ATP luminescence
# [10] = viability loss in pontine glioma line – cell-based, SU-DIPG-XXV, MIPE5.0, CellTiter-Glo, qHTS, dose response (AID 1347065; cut-off not given, nearly all actives have AC50 up to about 26 µM;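 further: cells exposed to compound for 48 hours before ATP readout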); conditions: CellTiter-Glo ATP luminescence
# [11] = JHH-DIPG-1 glioma cell viability, MIPE5.0 library, CellTiter-Glo luminescence, qHTS (AID 1347067; cut-off not given, nearly all actives have AC50 up to about 26 µM;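 further: cells exposed to compound for 48 hours before readout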); conditions: JHH-DIPG-1 glioma viability, CellTiter-Glo ATP luminescence
# [12] = liver-stage malaria parasite growth inhibition, primary screen, cell-based, HepG2, luciferase luminescence, HepG2 viability (AID 624349; in the data active means parasite load remaining mostly below about 12%, no sharp cut-off; inactive means mostly above about 10%;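 further: 100% = mean of DMSO negative control wells on the same plate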); conditions: P. berghei liver stage in HepG2, luciferase luminescence, concentration not given here; parasite load remaining: stronger effect = lower value; viability: measured here: HepG2 viability without parasites
# [13] = tested on: Hepatitis C virus NS3 helicase; experiment: HCV NS3 helicase inhibitors, primary screen, biochemical, fluorescence polarization, LOPAC1280 library (AID 687035; in the data active means inhibition above about 37%); conditions: Purified HCV NS3 helicase, Cy5-dT15 ssDNA binding fluorescence polarization; stronger effect = higher value; concentration not given here
# [14] = Cy5 fluorescence quenching or enhancement artefacts, artefact control for HCV NS3 helicase inhibitor project, biochemical, LOPAC1280 (AID 687037; call rule not given here); conditions: Cy5-DNA-NS3h complex fluorescence interference counterscreen
# [15] = phospholipid biosynthesis inhibitors in animal cells, primary screen, cell-based, LOPAC library, screen 4 (AID 1347384; call rule not given here); conditions: phospholipid biosynthesis inhibition screen, at 10 µM
# [16] = viability rescue of complex I mutant cybrids, primary screen, cell-based, galactose medium, ATP luminescence (AID 1645843;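 active means z-score of at least 1.8 in each of two replicates, scored against plate mean and spread of sample wells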;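 further: positive z means more ATP and so rescue of galactose-driven cybrid death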); conditions: complex I mutant cybrid cells, 72 h, stronger effect = higher value
# [17] = stronger effect = lower value, cell number ratio, induced over uninduced
# [18] = measured here: relative caspase fold change +Dox/-Dox
# [19] = measured here: total cells with miR-34 induction, stronger effect = lower value
# [20] = measured here: total cells without miR-34 induction
compound,measurement,setting,value
O=C(Nc1cccnc1)N1CCC(Cc2cccc(Oc3ccc(C(F)(F)F)cn3)c2)CC1,outcome,[1],inactive
same,outcome,[2],inactive
same,fold change,[3]; [17],1.36 (inactive)
same,fold change,[3]; [18],0.837
same,cell count,[3]; [19],4250
same,cell count,[3]; [20],3120
same,SSMD,[4],3.05
same,cell count,[4],7690
same,plate-normalised HSF1 focus index,[4],1.19 (inactive)
same,z-score,"[5]; MELAS cybrid survival, CellTiter-Glo 48 h, stronger effect = higher value",-0.261 (inactive)
same,z-score,"[5]; Rieske KO mouse fibroblast survival, CellTiter-Glo 72 h",-0.332
same,viability,"[6]; at 0.000305 µM, OCI-C5x cells, with rucaparib 10 µM, 100% = cells with rucaparib alone",111% (inactive)
same,viability,"[6]; at 0.000305 µM, OCI-C5x cells, without rucaparib",123% (inactive)
same,viability,"[6]; at 0.000305 µM, OCI-P5x cells, with rucaparib 20 µM, 100% = cells with rucaparib alone",110% (inactive)
same,viability,"[6]; at 0.000305 µM, OCI-P5x cells, without rucaparib",110% (inactive)
same,viability,"[6]; at 0.00122 µM, OCI-C5x cells, with rucaparib 10 µM, 100% = cells with rucaparib alone",108% (inactive)
same,viability,"[6]; at 0.00122 µM, OCI-C5x cells, without rucaparib",129% (inactive)
same,viability,"[6]; at 0.00122 µM, OCI-P5x cells, with rucaparib 20 µM, 100% = cells with rucaparib alone",111% (inactive)
same,viability,"[6]; at 0.00122 µM, OCI-P5x cells, without rucaparib",99.8% (active)
same,viability,"[6]; at 0.00488 µM, OCI-C5x cells, with rucaparib 10 µM, 100% = cells with rucaparib alone",128% (inactive)
same,viability,"[6]; at 0.00488 µM, OCI-C5x cells, without rucaparib",120% (inactive)
same,viability,"[6]; at 0.00488 µM, OCI-P5x cells, with rucaparib 20 µM, 100% = cells with rucaparib alone",112% (inactive)
same,viability,"[6]; at 0.00488 µM, OCI-P5x cells, without rucaparib",102% (inactive)
same,viability,"[6]; at 0.0195 µM, OCI-C5x cells, with rucaparib 10 µM, 100% = cells with rucaparib alone",116% (inactive)
same,viability,"[6]; at 0.0195 µM, OCI-C5x cells, without rucaparib",118% (inactive)
same,viability,"[6]; at 0.0195 µM, OCI-P5x cells, with rucaparib 20 µM, 100% = cells with rucaparib alone",105% (inactive)
same,viability,"[6]; at 0.0195 µM, OCI-P5x cells, without rucaparib",102% (inactive)
same,viability,"[6]; at 0.0781 µM, OCI-C5x cells, with rucaparib 10 µM, 100% = cells with rucaparib alone",114% (inactive)
same,viability,"[6]; at 0.0781 µM, OCI-C5x cells, without rucaparib",117% (inactive)
same,viability,"[6]; at 0.0781 µM, OCI-P5x cells, with rucaparib 20 µM, 100% = cells with rucaparib alone",103% (inactive)
same,viability,"[6]; at 0.0781 µM, OCI-P5x cells, without rucaparib",102% (inactive)
same,viability,"[6]; at 0.313 µM, OCI-C5x cells, with rucaparib 10 µM, 100% = cells with rucaparib alone",117% (inactive)
same,viability,"[6]; at 0.313 µM, OCI-C5x cells, without rucaparib",117% (inactive)
same,viability,"[6]; at 0.313 µM, OCI-P5x cells, with rucaparib 20 µM, 100% = cells with rucaparib alone",106% (inactive)
same,viability,"[6]; at 0.313 µM, OCI-P5x cells, without rucaparib",98.4% (active)
same,viability,"[6]; at 1.25 µM, OCI-C5x cells, with rucaparib 10 µM, 100% = cells with rucaparib alone",134% (inactive)
same,viability,"[6]; at 1.25 µM, OCI-C5x cells, without rucaparib",129% (inactive)
same,viability,"[6]; at 1.25 µM, OCI-P5x cells, with rucaparib 20 µM, 100% = cells with rucaparib alone",100% (inactive)
same,viability,"[6]; at 1.25 µM, OCI-P5x cells, without rucaparib",96.3% (active)
same,viability,"[6]; at 5 µM, OCI-C5x cells, with rucaparib 10 µM, 100% = cells with rucaparib alone",126% (inactive)
same,viability,"[6]; at 5 µM, OCI-C5x cells, without rucaparib",124% (inactive)
same,viability,"[6]; at 5 µM, OCI-P5x cells, with rucaparib 20 µM, 100% = cells with rucaparib alone",87.1% (active)
same,viability,"[6]; at 5 µM, OCI-P5x cells, without rucaparib",85.5% (active)
c1ccc(-c2oc3ncnc(NC[C@@H]4CCCO4)c3c2-c2ccccc2)cc1,AC50,[7],20.9 µM (active)
same,AC50,[8],20.9 µM (active)
same,outcome,[2],inactive
COc1cc(OCc2cccc(-c3ccccc3)c2C)cc(OC)c1CN1CCCC[C@H]1C(=O)O,outcome,[9],inactive
same,AC50,[10],20.9 µM (active)
CC(C)N(CCCNC(=O)Nc1ccc(C(C)(C)C)cc1)C[C@H]1O[C@@H](n2cc(Br)c3c(N)ncnc32)[C@H](O)[C@@H]1O,AC50,[7],14.8 µM (active)
same,IC50,[2],23.5 µM (active)
O=C(O)c1ccc(CCCc2ccc(OCCc3ccc(F)cc3)cc2)o1,outcome,[9],inactive
Cc1c(C(=O)Nc2ccc(N3C[C@@H](C)O[C@@H](C)C3)nc2)cccc1-c1ccc(OC(F)(F)F)cc1,AC50,[7],20.9 µM (active)
same,AC50,[10],20.9 µM (active)
same,AC50,[11],23.5 µM (active)
same,SSMD,[4],-6.97
same,cell count,[4],6140
same,plate-normalised HSF1 focus index,[4],0.637 (inactive)
Cc1c(C(=O)N2CCOc3ccc(-c4ccc(N)nc4)cc3C2)ccc(S(C)(=O)=O)c1F,AC50,[9],2.95 µM (active)
same,AC50,[10],4.17 µM (active)
COc1cc(N2CCC(C(N)=O)CC2)ccc1Nc1nc(N)c(Cl)c(Nc2ccccc2S(=O)(=O)C(C)C)n1,AC50,[7],5.9 µM (active)
NS(=O)(=O)c1ccc(Nc2nc(OCC3CCCCC3)c3[nH]cnc3n2)cc1,outcome,[1],inactive
same,outcome,[2],inactive
O=C1NC(=O)/C(=C/c2ccc(-c3ccc(F)cc3O)o2)S1,parasite load remaining,[12],10.7% (active)
same,viability,[12],62.9%
same,inhibition,[13],0% (inactive)
same,fluorescence ratio (interference),[14],1 (inactive)
same,outcome,[1],inactive
same,outcome,[11],inactive
same,fold change,[3]; [17],1.04 (inactive) and 0.983 (inactive)
same,fold change,[3]; [18],2.12 and 0.302
same,cell count,[3]; [19],6690 and 5950
same,cell count,[3]; [20],6460 and 6050
same,outcome,[15],inactive
same,z-score,[16],1.31 (inactive)
